From PubChem BioAssay (EPA / NIEHS)
Active and inactive are the calls of the source. How the source made its calls: active means hit-call score of the fitted dose curve at least 0.9, where 1 is the maximum; inactive means score below 0.9.

Tests used:
[1] = ATG_CRE_CIS: Attagene CIS-FACTORIAL HepG2 Assay for human cAMP Responsive Element (CRE) binding protein 3 (AID 2282926); conditions: HepG2 CRE cis-reporter, Attagene multiplexed mRNA; actives raise or lower the signal
Outline: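 Assay format: transient reporter transfection of HepG2, 24 h treatment, total RNA isolation with DNase I step. Reporter abundance read by fluorescence after PCR and capillary separation; DMSO-normalised gain or loss fitting.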

[2] = ATG_CMV_CIS: Attagene CIS-FACTORIAL HepG2 Assay for human CMV (Internal Marker) (AID 2282928); conditions: HepG2 CMV promoter reporter, transcription factor profiling; actives raise or lower the signal;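 further: endpoint acts as a background internal control marker rather than a target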
Outline: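 24 h chemical treatment, HepG2 with transient multi-reporter transfection; RNA → oligo(dT) RT → PCR → 6-FAM extension → HpaI digest → CE fluorescence. Bidirectional fit, DMSO negative control.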

[3] = ATG_DR4_LXR_CIS: Attagene CIS-FACTORIAL HepG2 Assay for human Liver X Receptor (LXR), DR4 submotif (AID 2282929); conditions: HepG2 Attagene DR4 cis-reporter, mRNA transcription; actives raise or lower the signal
Outline: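 Transiently transfected HepG2 liver cells; cis-regulated reporters; 24 h dosing. RT-PCR plus CE read-out of reporter mRNA. DMSO baseline, bidirectional curve fitting.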

[4] = biological target: Aryl hydrocarbon receptor (Homo sapiens) (UniProt P35869); assay: ATG_Ahr_CIS: Attagene CIS-FACTORIAL HepG2 Assay for human Aryl Hydrocarbon Receptor (Ahr) (AID 2282930); conditions: HepG2 AhR cis-factorial reporter transcription; actives raise or lower the signal
Outline: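 HepG2 cells transiently transfected with cis-element-driven multiplexed reporter transcription units; endogenous transcription factor activity measured as reporter mRNA 24 h after dosing. RT-PCR, 6-FAM labelling, HpaI digestion, capillary electrophoresis; bidirectional fitting versus DMSO baseline.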

[5] = ATG_AP_1_CIS: Attagene CIS-FACTORIAL HepG2 Assay for human Activator Protein 1 (AP-1) (AID 2282931); conditions: HepG2 Attagene cis-factorial AP-1 reporter mRNA; actives raise or lower the signal
Outline: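 We transfected HepG2 cells transiently with a set of cis-regulated reporter transcription units, dosed them for 24 h, and quantified reporter mRNA via RT-PCR and capillary electrophoresis, scoring gain or loss of signal relative to DMSO.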

[6] = ATG_AP_2_CIS: Attagene CIS-FACTORIAL HepG2 Assay for human Activator Protein 2 (AP-2) (AID 2282932); conditions: HepG2 AP-2 cis-reporter, Attagene transcription factor profiling; actives raise or lower the signal
Outline: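 Cells (HepG2) transfected with promoter-driven reporter constructs, treated 24 h. Total RNA reverse-transcribed, reporter cDNA PCR-amplified, FAM-labelled by primer extension, digested, resolved by capillary electrophoresis. Activity fitted both directions versus DMSO.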

[7] = ATG_BRE_CIS: Attagene CIS-FACTORIAL HepG2 Assay for human Bone Morphogenetic Protein (BMP) Response Element (BRE) (AID 2282933); conditions: HepG2 BMP response element reporter, Attagene transcription factor profiling; actives raise or lower the signal
Outline: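 Transient MRTU transfection of human HepG2 liver cells; 24 h compound treatment; total RNA isolated, reverse-transcribed, PCR-amplified, 6-FAM labelled, HpaI-cut, capillary electrophoresis. DMSO = negative control/baseline, bidirectional fit.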

[8] = biological target: Retinoic acid receptor alpha (Homo sapiens) (UniProt P10276); assay: ATG_DR5_RAR_CIS: Attagene CIS-FACTORIAL HepG2 Assay for human Retinoic Acid Receptor Alpha (RARE), DR5 submotif (AID 2282934); conditions: HepG2 Attagene cis-factorial RARE DR5 reporter, mRNA; actives raise or lower the signal;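 on AC50: reporter responds to endogenous RAR alpha beta and gamma in HepG2 not RARA alone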
Outline: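 HepG2 cells transiently transfected with multiplexed reporter units under cis (DR5 RARE) promoters, so endogenous transcription factor activity is measured. After 24 h compound exposure, reporter mRNA is quantified by RT-PCR with fluorescent labelling and capillary electrophoresis; bidirectional fitting versus DMSO.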

[9] = biological target: Transcription factor E2F1 (Homo sapiens) (UniProt Q01094); assay: ATG_E2F_CIS: Attagene CIS-FACTORIAL HepG2 Assay for human E2F Transcription Factor 1 (AID 2282935); conditions: HepG2 Attagene cis-reporter, E2F reporter RNA transcripts; actives raise or lower the signal
Outline: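 First, HepG2 cells were transfected with reporter transcription units. Next, they were dosed for 24 h. Then RNA was isolated, converted to cDNA, PCR-amplified, FAM-labeled, HpaI-digested and analyzed by capillary electrophoresis.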

[10] = ATG_E_Box_CIS: Attagene CIS-FACTORIAL HepG2 Assay for human Enhancer Box (E-box) (AID 2282936); conditions: HepG2 E-box cis-reporter transcription, actives raise or lower the signal
Outline: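 Endogenous transcription factor activity was sensed in human HepG2 liver cells through transfected cis-promoter reporter units. After 24 h of dosing, total RNA was reverse-transcribed and reporter cDNA resolved by capillary electrophoresis.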

[11] = ATG_M_61_CIS: Attagene CIS-FACTORIAL HepG2 Assay for M61 Transcription Factor (Internal Marker) (AID 2282937); conditions: HepG2 Attagene CIS-FACTORIAL M61 internal marker reporter; actives raise or lower the signal
Outline: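 Multiplexed reporter mRNA assay, HepG2 human hepatoma cells, 24 h treatment. Signal: FAM-labelled, HpaI-digested RT-PCR fragments by CE. Fit: bidirectional, baseline DMSO.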

[12] = ATG_EGR_CIS: Attagene CIS-FACTORIAL HepG2 Assay for human Early Growth Response 1 (EGR1) (AID 2282938); conditions: HepG2 Attagene CIS-FACTORIAL EGR reporter mRNA; actives raise or lower the signal
Outline: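 Multiplexed cis-reporter system in human hepatoma HepG2 cells, transiently transfected. Cells are dosed for 24 h; reporter transcripts are amplified, fluorescently tagged and sized by capillary electrophoresis, with DMSO as negative control.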

[13] = ATG_M_19_CIS: Attagene CIS-FACTORIAL HepG2 Assay for M19 Transcription Factor (Internal Marker) (AID 2282939); conditions: HepG2 Attagene CIS-FACTORIAL M19 internal marker reporter; actives raise or lower the signal
Outline: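 Transfect HepG2 with MRTU reporter library → dose chemical, 24 h → isolate total RNA, reverse-transcribe with oligo(dT) → PCR, 6-FAM label, HpaI cut (2 h, 37 C) → capillary electrophoresis. Bidirectional fit vs DMSO.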

[14] = ATG_ERE_CIS: Attagene CIS-FACTORIAL HepG2 Assay for Estrogen Response Element (ERE) (AID 2282940); conditions: HepG2 ERE cis-reporter, Attagene RNA transcript; actives raise or lower the signal
Outline: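 Transient MRTU transfection of human HepG2; cis-element promoters; 24 h dosing; total RNA → RT (oligo dT) → PCR → 6-FAM primer extension → HpaI digest → CE fluorescence. Bidirectional fit, DMSO baseline.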

[15] = ATG_Ets_CIS: Attagene CIS-FACTORIAL HepG2 Assay for human Erythroblast Transformation Specific (ETS) (AID 2282941); conditions: HepG2 ETS cis-reporter transcription, actives raise or lower the signal
Outline: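 Cis-regulated reporter mRNA induction in HepG2 (transient transfection), 24 h exposure, RT-PCR plus capillary electrophoresis detection; DMSO serves as negative control and baseline.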

[16] = biological target: Hepatocyte nuclear factor 3-beta (Homo sapiens) (UniProt Q9Y261); assay: ATG_FoxA2_CIS: Attagene CIS-FACTORIAL HepG2 Assay for human Forkhead box A2 (FOXA2) (AID 2282942); conditions: HepG2 cis-reporter transcription factor activity, 24 h; actives raise or lower the signal
Outline: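 Multiplexed cis-element reporter assay in transiently transfected HepG2. Twenty-four hours post-dosing, RNA was reverse-transcribed, amplified, FAM-labelled, HpaI-digested and separated by CE. Activity gain or loss relative to DMSO.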

[17] = ATG_FoxO_CIS: Attagene CIS-FACTORIAL HepG2 Assay for human Forkhead box O (FoxO) (AID 2282943); conditions: HepG2 Attagene cis-reporter, FoxO element, mRNA; actives raise or lower the signal
Outline: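 HepG2 cells transiently transfected with cis-promoter-driven multiple reporter transcription units; 24 h after chemical dosing, reporter mRNA quantified by RT-PCR, fluorescent primer extension, HpaI digestion and capillary electrophoresis. Bidirectional fitting versus DMSO baseline.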

[18] = ATG_GATA_CIS: Attagene CIS-FACTORIAL HepG2 Assay for human GATA Binding Protein (AID 2282944); conditions: HepG2 GATA cis-element reporter, Attagene multiplex mRNA; actives raise or lower the signal
Outline: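 Transient MRTU transfection, HepG2, 24 h compound exposure. Total RNA → oligo(dT) RT → PCR → 6-FAM primer extension → HpaI cut → CE. Bidirectional fit vs DMSO.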

[19] = ATG_GLI_CIS: Attagene CIS-FACTORIAL HepG2 Assay for human Zinc Finger Protein GLI1 (AID 2282945); conditions: HepG2, Attagene cis-factorial reporter mRNA, GLI element; actives raise or lower the signal
Outline: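 HepG2 cells transiently transfected with cis-promoter multiplexed reporter units report endogenous transcription factor activity. After 24 h chemical exposure, reporter mRNA was quantified by RT-PCR, 6-FAM labelling, HpaI digestion and capillary electrophoresis, with bidirectional fitting against DMSO.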

Measured: AC50

Chain of Aryl hydrocarbon receptor (Homo sapiens) (P35869 whole entry, looked up): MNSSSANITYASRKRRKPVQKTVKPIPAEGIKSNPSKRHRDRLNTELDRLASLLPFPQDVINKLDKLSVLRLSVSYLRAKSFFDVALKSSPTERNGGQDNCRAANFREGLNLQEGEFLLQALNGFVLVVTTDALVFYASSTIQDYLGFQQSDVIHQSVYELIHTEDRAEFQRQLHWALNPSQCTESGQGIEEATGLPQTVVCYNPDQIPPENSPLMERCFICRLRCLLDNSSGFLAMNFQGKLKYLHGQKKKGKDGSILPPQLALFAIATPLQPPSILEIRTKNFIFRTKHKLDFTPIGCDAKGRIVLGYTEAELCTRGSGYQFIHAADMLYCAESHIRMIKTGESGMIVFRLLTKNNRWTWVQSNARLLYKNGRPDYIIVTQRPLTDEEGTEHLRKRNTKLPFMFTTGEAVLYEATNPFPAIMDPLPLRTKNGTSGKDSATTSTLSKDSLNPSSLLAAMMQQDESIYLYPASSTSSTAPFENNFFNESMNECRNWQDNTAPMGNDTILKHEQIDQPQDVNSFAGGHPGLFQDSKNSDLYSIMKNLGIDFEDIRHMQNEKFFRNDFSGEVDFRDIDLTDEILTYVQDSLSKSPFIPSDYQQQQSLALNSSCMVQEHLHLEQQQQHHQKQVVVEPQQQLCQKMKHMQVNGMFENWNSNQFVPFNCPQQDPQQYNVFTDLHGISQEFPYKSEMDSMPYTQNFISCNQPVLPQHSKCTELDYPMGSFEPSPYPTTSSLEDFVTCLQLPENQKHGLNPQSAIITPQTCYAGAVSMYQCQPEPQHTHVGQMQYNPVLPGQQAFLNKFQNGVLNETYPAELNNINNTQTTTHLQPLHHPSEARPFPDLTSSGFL
Chain of Retinoic acid receptor alpha (Homo sapiens) (P10276 whole entry, looked up): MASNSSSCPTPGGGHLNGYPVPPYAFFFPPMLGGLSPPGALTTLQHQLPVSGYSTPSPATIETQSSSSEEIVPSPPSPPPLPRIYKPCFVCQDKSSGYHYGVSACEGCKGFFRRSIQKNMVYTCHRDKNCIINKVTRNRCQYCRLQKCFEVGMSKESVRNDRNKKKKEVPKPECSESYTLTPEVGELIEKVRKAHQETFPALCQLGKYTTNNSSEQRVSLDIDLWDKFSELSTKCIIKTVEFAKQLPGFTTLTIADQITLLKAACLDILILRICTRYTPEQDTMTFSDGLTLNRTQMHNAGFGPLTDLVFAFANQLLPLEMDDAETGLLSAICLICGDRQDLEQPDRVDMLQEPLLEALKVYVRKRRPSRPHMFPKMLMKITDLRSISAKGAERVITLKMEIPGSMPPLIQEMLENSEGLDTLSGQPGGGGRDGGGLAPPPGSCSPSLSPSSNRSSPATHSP
Chain of Hepatocyte nuclear factor 3-beta (Homo sapiens) (Q9Y261 whole entry, looked up): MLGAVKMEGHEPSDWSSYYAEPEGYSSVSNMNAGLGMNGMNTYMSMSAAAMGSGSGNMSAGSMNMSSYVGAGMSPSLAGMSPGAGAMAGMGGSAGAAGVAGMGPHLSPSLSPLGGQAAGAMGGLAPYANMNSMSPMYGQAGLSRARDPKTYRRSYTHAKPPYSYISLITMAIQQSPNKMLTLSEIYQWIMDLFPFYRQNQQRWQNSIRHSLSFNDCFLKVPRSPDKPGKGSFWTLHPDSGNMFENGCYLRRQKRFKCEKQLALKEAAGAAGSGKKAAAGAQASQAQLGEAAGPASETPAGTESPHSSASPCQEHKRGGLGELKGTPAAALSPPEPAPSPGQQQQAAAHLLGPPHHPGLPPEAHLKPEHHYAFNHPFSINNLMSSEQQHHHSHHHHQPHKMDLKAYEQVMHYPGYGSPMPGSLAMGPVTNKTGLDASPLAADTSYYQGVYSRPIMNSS
Chain of Transcription factor E2F1 (Homo sapiens) (Q01094 whole entry, looked up): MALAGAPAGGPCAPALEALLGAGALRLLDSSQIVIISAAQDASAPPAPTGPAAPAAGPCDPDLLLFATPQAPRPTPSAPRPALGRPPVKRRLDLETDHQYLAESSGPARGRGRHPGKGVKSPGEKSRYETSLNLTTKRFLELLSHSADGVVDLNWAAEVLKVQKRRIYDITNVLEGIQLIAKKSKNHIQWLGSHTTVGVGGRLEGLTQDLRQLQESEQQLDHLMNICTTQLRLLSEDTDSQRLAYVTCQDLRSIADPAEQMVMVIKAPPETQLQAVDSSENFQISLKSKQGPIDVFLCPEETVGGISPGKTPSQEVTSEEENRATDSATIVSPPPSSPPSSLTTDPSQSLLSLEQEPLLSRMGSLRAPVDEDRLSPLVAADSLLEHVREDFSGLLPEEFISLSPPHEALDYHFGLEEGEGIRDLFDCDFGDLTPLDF

CC(=O)OCC(=O)[C@@]12N=C(C)O[C@@H]1C[C@H]1[C@@H]3CCC4=CC(=O)C=C[C@]4(C)[C@H]3[C@@H](O)C[C@@]12C
active: [8] 27.5 µM | [14] 34.2 µM
inactive: all other assays above

COc1c2ccoc2cc2oc(=O)ccc12
not listed: [2]
inactive: all other assays above

O=S(=O)(O)c1ccccc1C=Cc1ccc(-c2ccc(C=Cc3ccccc3S(=O)(=O)O)cc2)cc1
active: [7] 39.6 µM | [10] 40.6 µM
inactive: all other assays above
